Each structure is given as a SMILES string. The campaign covered roughly 2,000 compounds. About 190 (9.5%) were called active. Not shown: some 14% with an inconclusive outcome.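 How the source made its calls: active means fitted activation curve crossing 40% at a concentration no higher than the sample's top valid tested dose; inconclusive means flat fitted curve at 30% to 70% activation, or poor curve fit; inactive means signal decrease, flat curve within 30%, or the rest.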 A selection follows.

This assay can be described thus: sustained heat shock response element induction – cell-based, mouse, luciferase, cherry-pick, dose, confirmation (AID 602296).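 Further: test compounds applied by themselves with no MG132 co-treatment.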 The settings on record: NIH3T3-HGL HSF-1 response element luciferase, 48 h; series mostly up to 26 µM.
Regarding `CC12CCC(=O)N1C(C(=O)Nc1cccc3ccccc13)CS2` (configuration not stated), the call was inactive.

On to `COc1ccc(CNCC(O)COc2ccc(C(C)(C)c3ccccc3)cc2)cc1` (configuration not stated), for which the outcome was inactive.

For the compound `COc1ccc(Cl)cc1NC(=O)CCc1nc(-c2ccccc2F)no1`, the compound was classed as inactive.

On to `Cc1ccc(-c2ccc(=O)[nH]n2)cc1`, for which the compound was called inactive.

Take `c1ccc(Cn2nnnc2C(c2cccs2)N2CCc3ccccc3C2)cc1` (configuration not stated): the result was inactive.

`COc1ccc(N/C=C(\C=C\C#N)S(=O)(=O)c2ccccc2)cc1`: the call was inactive.

Turning to `Cc1cccc(NC(=S)N(CCN(C)C)C(C)c2cccnc2)c1` (configuration not stated), the compound was classed as inactive.

Consider `COCCOC(=O)C1=C(C)NC(C)=C(C(=O)OCCOC)C1/C=C/c1ccccc1OC`, for which the outcome was inactive.

`COc1ccc(C(=O)COC(=O)c2cccnc2SC)cc1`: the compound was called inactive.

In the case of `CCOc1ccc(S(=O)(=O)NNC(=S)Nc2ccc(Br)cc2)cc1`, the compound was called inactive.

On to `CCOC(=O)c1c(NC(C)=O)sc2c1CCC(C=NCCCN(CC)CC)=C2Sc1ccccc1`, for which the compound was called inactive.

Regarding `O=C(c1ccc(Br)cc1)N1CCCC(c2nc(-c3cccs3)no2)C1` (configuration not stated), the outcome was inactive.

`Cc1[nH]c2ccccc2c1CN1CCN(c2ccccn2)CC1`: the call was inactive.

As to `CCOc1ccc(NC(=O)C2CC(=O)N3CCCN=C3S2)cc1` (configuration not stated), the outcome was inactive.

As to `CCOC(=O)c1nnc(-c2ccccc2)nc1Sc1ccccc1Cl`, the compound was called inactive.

Consider `CCC(NC(=O)/C(=C\c1ccc2c(c1)OCO2)NC(C)=O)C(=O)O` (configuration not stated), for which the call was inactive.

Turning to `Cc1cc(NC(=O)CSc2nc3c(cc2C#N)CCC3)no1`, the call was inactive.

In the case of `Cc1nonc1C1CCCN1Cc1cn[nH]c1-c1ccc(-c2ccccc2)cc1` (configuration not stated), the outcome was inactive.

On to `Cc1ccc2c(CN3CCN(S(=O)(=O)/C=C/c4ccccc4)CC3)cc(=O)oc2c1`, for which the result was inactive.

In the case of `O=C1C2CCCCC2C(=O)N1Cc1ccccc1` (configuration not stated), the compound was classed as inactive.

On to `CC(C)C(C)N(Cc1ccc(C(=O)O)cc1)C(=O)c1ccc2ccccc2n1` (configuration not stated), for which the result was inactive.

In the case of `O=C(Nc1ccn(Cc2ccccc2F)n1)c1ccc(COc2ccc(Cl)cc2Cl)o1`, the call was inactive.

Take `Cn1c(CN2CCN(c3ccc(Cl)cc3)CC2)nc2ccccc21`: the result was inactive.

Regarding `Brc1ccc(CSc2nnc(-c3ccccn3)n2Cc2ccco2)cc1`, the compound was called inactive.

Regarding `CSc1nc(S(=O)(=O)c2ccc(C)cc2)c(Cl)s1`, the compound was called inactive.

As for `COc1ccc(CCNCc2cc(C)n(-c3ccc(OC)cc3)c2C)cc1`, the result was inactive.

In the case of `Cc1cc(C(=O)N/N=C/c2ccc([N+](=O)[O-])s2)c2ccccc2n1`, the compound was called inactive.

For `Clc1ccc(-n2cc(COCc3ccccc3)nn2)cc1`, the result was inactive.

Turning to `COc1ccc(OC)c(S(=O)(=O)Nc2ccccc2O)c1`, the compound was called inactive.

In the case of `COc1ccc(Cl)cc1N(CC(=O)Nc1ccccc1SC)S(C)(=O)=O`, the compound was called inactive.

Turning to `CCOC(=O)/C=C/C(=O)OCC(=O)NC(c1ccccc1)c1ccccc1`, the result was inactive.

`Cc1onc(-c2ccccc2)c1C(=O)N/N=C/c1cccc(O)c1`: the outcome was inactive.

`C=CCc1ccc(OCC(O)CO)c(OC)c1` (configuration not stated): the compound was called inactive.

Consider `NC(=O)c1ccc(NC(=O)CC23CC4CC(CC(Br)(C4)C2)C3)cc1`, for which the compound was classed as inactive.

With `Cc1cccn2c(=O)nc(SCC(=O)N3N=C(c4cccs4)CC3c3ccc(F)cc3)nc12` (configuration not stated), the compound was called inactive.

As for `O=C(NNc1c(F)c(F)cc(F)c1F)c1ccc(Cl)nc1`, the outcome was inactive.

With `CCOc1ccc(CN(C)CC(O)COC(c2ccc(OC)cc2)c2ccc(OC)cc2)cc1` (configuration not stated), the outcome was inactive.

On to `O=C(/C(=N/N=C/c1ccc(O)c(O)c1)c1ccccc1)c1ccccc1`, for which the result was inactive.

With `Cc1ccc(Cl)c2c1=NC(=O)C=2c1[nH]c(=S)[nH]c1O`, the outcome was inactive.

Turning to `Cc1ccc(N(Cc2ccc(C(=O)Nc3ccccc3C(=O)NCc3ccco3)cc2)S(C)(=O)=O)cc1C`, the result was inactive.

As for `CC(C)=C1C2CCC1C1C(=O)N(c3nc(-c4ccccc4)c(C)s3)C(=O)C21` (configuration not stated), the call was inactive.

With `COc1ccc(CCNC(=O)C2CCCN(Cc3nc(-c4ccccc4C)oc3C)C2)cc1OC` (configuration not stated), the compound was called inactive.

For the compound `O=C1[C@@H]2Cc3c([nH]c4ccccc34)C(c3ccc([N+](=O)[O-])cc3)N2C(=O)CN1C1CC1` (some centres not stated), the call was inactive.

With `CC(=O)c1ccc(N=C2C(=O)Nc3ccccc32)cc1`, the result was inactive.

Take `Cc1ccc(-c2[nH]c3ccccc3c2C(C[N+](=O)[O-])c2ccco2)cc1` (configuration not stated): the compound was called inactive.

For the compound `Cc1cc(Sc2nnc(N)s2)c2ccccc2n1`, the outcome was inactive.

For `COC(=O)Nc1ccc(S(=O)(=O)N2CCC(C(=O)N3CCCC(C)C3)CC2)cc1` (configuration not stated), the compound was called inactive.

Take `CC12CN(C(=S)Nc3ccccc3)CC(C)(CN(C(=S)Nc3ccccc3)C1)C2=O`: the compound was called inactive.

For the compound `COc1ccccc1C(=O)NCCCNC(=O)c1ccccn1`, the compound was classed as inactive.

In the case of `NCCCCCc1nnc(SC/C=C/c2ccccc2)o1`, the result was inactive.

With `COc1cc(-c2nnc(SC/C=C/c3ccccc3)n2N)cc(OC)c1OC`, the compound was classed as inactive.

Regarding `COc1cccc(-c2c(C(=O)N/N=C(\C)c3ccc(Cl)s3)nnn2-c2nonc2N)c1`, the compound was called inactive.

As to `C=C(C)Cn1c(SCC(=O)O)nnc1-c1ccc(OC)cc1`, the compound was called inactive.

Regarding `CC(=O)COc1cccc2ccc(/C=C/c3ccc(Br)s3)nc12`, the compound was called inactive.

Consider `Cc1[nH]n(-c2ccccc2)c(=O)c1C(C[N+](=O)[O-])c1ccc(F)cc1` (configuration not stated), for which the result was inactive.

For `C=CCn1c(C2CCCCC2)n[nH]c1=S`, the compound was called inactive.

As to `S=c1[nH]nc(-c2cc(-c3ccccc3)n[nH]2)n1/N=C/C(Br)=C/c1ccccc1`, the compound was called inactive.

In the case of `COc1ccc2cc(S(=O)(=O)N3CCCCC3)ccc2c1S(=O)(=O)N1CCCCC1`, the outcome was inactive.

Take `CCOC(=O)COc1ccc(/C=C2/SC(=Nc3ccccc3)N(Cc3cccnc3)C2=O)cc1OC`: the result was inactive.

`CCCCc1nnc(NC(=O)C(C)Sc2nc(C)cc(=O)[nH]2)s1` (configuration not stated): the compound was called inactive.

In the case of `CCn1c(CNC(C)=O)nnc1SCC(=O)c1ccc(Br)cc1`, the compound was called inactive.

Regarding `COc1ccc(C(CCNCc2ccccc2)c2ccc(F)cc2)cc1` (configuration not stated), the outcome was inactive.

For the compound `Nc1cnn(Cc2ccc(F)cc2)c1`, the call was inactive.

Turning to `CC1=CC(C)(C)Nc2ccc(OC(=O)C(Cc3ccccc3)N3C(=O)c4ccccc4C3=O)cc21` (configuration not stated), the compound was called inactive.

As to `CCOc1ncccc1C(=O)N(C)CC1COc2ccccc2O1` (configuration not stated), the compound was classed as inactive.

Regarding `O=C(CCCN1C(=O)c2cccc3cccc(c23)C1=O)Nc1ccon1`, the compound was called inactive.

Consider `CCN(CC)CCOc1ccc(/C(=C(/Cl)c2ccccc2)c2ccccc2)cc1`, for which the compound was called inactive.

Turning to `CCCCN(C)C(=O)C1CCC(CNS(=O)(=O)c2ccc3c(c2)CC(C)N3C(=O)C2CC2)CC1` (configuration not stated), the result was inactive.

For `Brc1ccc2c(c1)C(c1cccnc1)=NNC(c1cccs1)=N2`, the compound was classed as inactive.

As for `Cc1ccc(-n2c(C)cc(C(=O)COc3c(CO)cc(F)cc3CO)c2C)cc1C`, the result was inactive.

On to `Cc1c(NC(=O)CSc2nnc3c4ccccc4n(CCc4ccccc4)c3n2)c(=O)n(-c2ccccc2)n1C`, for which the compound was called inactive.

On to `CC(=O)Nc1ccc(N2C(=O)C3C4CC(=O)C(c5ccccc54)C3C2=O)cc1` (configuration not stated), for which the compound was called inactive.

Regarding `O=c1[nH]c(CSc2ccccn2)nc2c1oc1ccccc12`, the outcome was inactive.

Take `C=CCn1c(COc2ccc(CC)cc2)nnc1SC/C(O)=C(\C#N)c1nc2ccccc2[nH]1`: the call was inactive.

For `S=C(NCCSCc1ccc(Cl)c(Cl)c1)Nc1ccccc1`, the outcome was inactive.

As to `O=C(CSC1=NCCN1)Nc1cccc(C(F)(F)F)c1`, the compound was classed as inactive.

In the case of `CC1(C)CC(=O)C2=C(C1)N1C(=C(C#N)C2c2ccc(Cl)cc2)N=C(N)c2ccccc21` (configuration not stated), the result was inactive.

For `O=C(CNS(=O)(=O)c1ccc(Br)s1)NCc1ccccc1`, the result was inactive.

For `Cc1ccc(CNC(=O)Cn2ccc3ccccc3c2=O)o1`, the outcome was inactive.

`CNC(=O)N(O)C1N(/N=C/c2c(F)cccc2Cl)C(=S)SC1(C)C` (configuration not stated): the compound was called inactive.

As to `FC(F)(F)c1ccc(Sc2nnc(-c3cccs3)n2CC2CCCO2)nc1` (configuration not stated), the result was inactive.

For `Clc1ccc(CCNc2nc3ccccc3n3nnnc23)cc1`, the outcome was inactive.

Turning to `O=C(Nc1cccc(Cl)c1)N1CCC(CO)(CCOc2ccccc2)CC1`, the compound was classed as inactive.

For `COc1ccc(/C=C/C(=O)c2ccc(O)cc2)cc1COc1ccc(F)cc1`, the outcome was inactive.

As to `Oc1cc(-c2ccccc2)c2ccccc2c1`, the call was inactive.

For `Cc1nc2cc3nc(C(F)(F)F)[nH]c3cc2[nH]1`, the outcome was inactive.

As to `COc1ccccc1CCC(=O)OCC(=O)Nc1c(Br)cc(C)cc1Br`, the compound was classed as inactive.

In the case of `O=C(NCCc1ccc(O)c(O)c1)C1COc2ccccc2O1` (configuration not stated), the call was inactive.

In the case of `CC(NC(=O)c1ccc(C(C)(C)C)cc1)C(c1cccs1)N1CCOCC1` (configuration not stated), the compound was called inactive.

Regarding `CCNC(=O)C(=O)NCc1ccncc1`, the outcome was inactive.

In the case of `CCn1cnc2c1c(=O)n(Cc1nnc3n1-c1ccccc1SC3)c(=O)n2Cc1ccccc1`, the call was inactive.

For `N#Cc1cc(Cl)c(NCC2CCCO2)cc1C#N` (configuration not stated), the compound was classed as inactive.

For the compound `Cc1ccc(S(=O)(=O)NNC(=O)c2sc3nc(C)cc(C)c3c2-n2cccc2)cc1`, the outcome was inactive.

Take `Clc1ccc(CO/N=C/c2c(-c3ccccc3)nc3n2CCS3)c(Cl)c1`: the compound was called inactive.

On to `Cc1ccc(-c2nc3ccccc3[nH]2)cc1NC(=O)c1ccc2c(c1)OCO2`, for which the call was inactive.

For the compound `COc1cccc(NC=C2C(=O)OC3(CCCCC3)OC2=O)c1`, the call was inactive.

As to `Cc1sc2nc(CSc3cccc(C(F)(F)F)c3)[nH]c(=O)c2c1C`, the compound was classed as inactive.

For `COc1ccc(N2C(=O)CC(Sc3nnnn3-c3ccc(F)cc3)C2=O)cc1` (configuration not stated), the call was inactive.

Consider `CC(C(=O)Nc1ccccc1Br)N1c2cccc3cccc(c23)S1(=O)=O` (configuration not stated), for which the outcome was inactive.

Regarding `CC(=O)c1ccc(N2CCN(C(=O)c3n[nH]c4ccccc34)CC2)cc1`, the call was inactive.

As to `Cc1ccc(C(=O)Cn2nnc(-c3ccccc3-n3cnnn3)n2)cc1`, the call was inactive.

For the compound `COc1ccccc1NC(=O)C1=C(C)NC2=C(C(=O)CC(c3ccc(OC)c(OC)c3)C2)C1c1coc2ccccc2c1=O` (configuration not stated), the call was inactive.

`Cc1ccc(S(=O)(=O)N(C)c2ccc(C)c([N+](=O)[O-])c2)cc1`: the compound was classed as inactive.

Regarding `CCOC(=O)C1=C(C)Nc2nc3ccccc3n2C1c1ccncc1` (configuration not stated), the call was inactive.

Take `COc1ccc(NC(=O)C(NCC(C)C)c2ccccc2)cc1Cl` (configuration not stated): the compound was called inactive.

`O=S(=O)(c1ccc(-n2cnnn2)cc1)N1CCNCC1`: the result was inactive.

As for `CCCCCCCCCCCC(=O)c1c(O)cccc1O`, the outcome was inactive.

For the origin of these results see PubChem BioAssay AID602296 (Broad Institute, 2012).
